In PubChem BioAssay:
Activity calls are given as the source filed them.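 The calls were made as follows, unless noted: active = visual image review flags a hit and inhibition of aggregation exceeds 20%; inconclusive = visual hit but inhibition at or below 20%; inactive = no hit on visual image review.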

Legend:
[1] = inhibitors of TNFa-induced NFkB p65 translocation, primary screen, imaging, HUVEC, MLSMR starter and 10KST1 sets (AID 438;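 active = inhibition above 20% together with a positive visual image hit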;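 also: compound added about 3h40 before a 20 min TNFalpha stimulation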;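 as to inhibition: signal is the nuclear over cytoplasmic p65 intensity ratio per well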); conditions: HUVEC TNFa-induced p65 nuclear translocation; cell count: measured here: nuclei count (cytotoxicity indicator), at 2.08 µM; inhibition: at 2 µM, stronger effect = higher value, 0% TNFa-plus-vehicle, 100% no-TNFa wells
[2] = inhibitors of mutant huntingtin aggregation, primary screen, imaging, exon1htt(103Q)mCFP cells, high-content imaging (AID 483); conditions: exon1htt(103Q)mCFP cell line, aggregate imaging, at 2 µM; inhibition of aggregation: stronger effect = higher value; nuclei count: measured here: cell count, toxicity;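 also: compound exposure lasted 3 days before fixation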;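 as to nuclei count: percent of the per-plate median nuclei count of sample wells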
[3] = inhibitors of E-selectin induction by TNFa, primary screen, imaging, HUVEC, immunofluorescence, MLSMR starter and 10KST1 sets (AID 487;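 active = visually confirmed hit in the image check and inhibition above 20%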;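 as to inhibition: signal is fraction of cell area covered by stained E-selectin grains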;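 as to nuclei count: 100% = median nuclei count of all wells on the same plate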); conditions: HUVEC TNFalpha-induced E-selectin immunofluorescence imaging, at 2 µM; inhibition: stronger effect = higher value; nuclei count: measured here: cell number, toxicity
[4] = target: Voltage-gated potassium channel subunit beta-2 (Rattus norvegicus) (UniProt P62483); assay: KvBeta enzyme negative modulators, primary screen, biochemical, NADPH fluorescence (AID 622;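 active = fluorescence slope higher than the sample average by over 3 SD, cut at about -0.22 in these data, passing the limit was not always enough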;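 also: slope of raw intensity against log time taken from 70 to 1610 s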); conditions: recombinant KvBeta, 4-cyanobenzaldehyde reduction, at 10 µM, stronger effect = higher value
[5] = target: Voltage-gated potassium channel subunit beta-2 (Rattus norvegicus) (UniProt P62483); assay: KvBeta positive modulators, primary screen, biochemical, NADPH fluorescence (AID 623;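 active = NADPH fluorescence slope more negative than the mean of all samples by about 3 SD, 99.7% confidence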;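 also: fluorescence intensity change per second fitted from 20 to 320 s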); conditions: Recombinant KvBeta, NADPH fluorescence decrease slope, 10 min; at 10 µM; stronger effect = lower value
[6] = target: Alpha-2C adrenergic receptor (Homo sapiens) (UniProt P18825); assay: modulators of alpha2C/GIRK thallium flux, primary screen, cell-based, HEK293 alpha2C/GIRK1/2 (AID 624;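 active = fluorescence slope after compound addition differing from the mean of all screened samples at 99.7% confidence, in either direction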;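 also: slope of fluorescence ratio to pre-addition baseline per second over 15 to 24 s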); conditions: thallium flux BTC fluorescence, at 10 µM, actives lie on both sides
[7] = inhibitors of Sendai virus-induced IRF3 signaling, primary screen, TLR/RLR signaling modifier project, cell-based, Sendai virus stimulus, luciferase, 10K MLSCN set (AID 602276;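 active = inhibition at or above 50% at 10 µM; inactive = inhibition below 50%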;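 also: firefly luciferase from ISG56 promoter only with Renilla not read in this screen; 0% = Sendai virus plus DMSO and 100% = medium plus DMSO without virus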); conditions: HEK293 RL24 IRF3 luciferase reporter, at 10 µM, stronger effect = higher value
[8] = inhibitors of poly I:C-induced TLR3 signaling, primary screen, cell-based, poly I:C stimulus, luciferase, 10K MLSCN set (AID 602277;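 active = inhibition of the reporter signal at or above 50%; inactive = inhibition below 50%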); conditions: HEK293-TLR3 RL24 IRF3 luciferase reporter, at 10 µM, stronger effect = higher value

Chain of Alpha-2C adrenergic receptor (Homo sapiens) (P18825 whole entry, looked up): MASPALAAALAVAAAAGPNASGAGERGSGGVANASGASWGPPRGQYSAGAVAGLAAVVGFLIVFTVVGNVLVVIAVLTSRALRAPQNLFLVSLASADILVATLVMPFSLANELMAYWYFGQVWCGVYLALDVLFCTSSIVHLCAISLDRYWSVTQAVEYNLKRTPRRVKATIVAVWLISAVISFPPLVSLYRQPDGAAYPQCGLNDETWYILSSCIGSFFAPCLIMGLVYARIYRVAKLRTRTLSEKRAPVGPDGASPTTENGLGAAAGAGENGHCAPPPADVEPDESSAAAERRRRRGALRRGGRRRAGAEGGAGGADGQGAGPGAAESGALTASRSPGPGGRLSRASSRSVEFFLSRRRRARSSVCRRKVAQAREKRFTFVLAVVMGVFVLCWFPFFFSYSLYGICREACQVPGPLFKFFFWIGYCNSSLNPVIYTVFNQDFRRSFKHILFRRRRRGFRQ
Chain of Voltage-gated potassium channel subunit beta-2 (Rattus norvegicus) (P62483 whole entry, looked up): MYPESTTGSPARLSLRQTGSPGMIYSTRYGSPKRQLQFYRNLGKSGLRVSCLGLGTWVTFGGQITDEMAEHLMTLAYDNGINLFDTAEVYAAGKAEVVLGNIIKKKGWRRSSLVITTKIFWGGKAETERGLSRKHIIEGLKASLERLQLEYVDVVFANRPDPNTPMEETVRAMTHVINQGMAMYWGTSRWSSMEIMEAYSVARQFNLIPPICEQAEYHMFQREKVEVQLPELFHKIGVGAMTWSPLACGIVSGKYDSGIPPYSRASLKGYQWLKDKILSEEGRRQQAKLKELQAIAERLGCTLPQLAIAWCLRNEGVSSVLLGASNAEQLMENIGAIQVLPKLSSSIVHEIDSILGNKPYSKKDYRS

Compound | cell count [1] | inhibition [1] | inhibition of aggregation [2] | nuclei count [2] [%] | inhibition [3] | nuclei count [3] [%] | fluorescence slope [4] | NADPH fluorescence slope [5] | slope [6] | inhibition [7] | inhibition [8]
COc1ccc(CCNC(=O)CSc2nnnn2-c2ccccc2OC)cc1OC | 681 | -1.1% (inactive) | 1.5% (inactive) | 106 | -10.8% (inactive) | 109 | -0.531 (inactive) | -5.1e-05 (inactive) | 0.00687 (inactive) | 15.3% (inactive) | 31.8% (inactive)
Cc1nc(-c2cccc(-c3noc(C)n3)c2)no1 | 341 | 2.2% (inactive) | -8.5% (inactive) | 105 | 11.4% (inactive) | 108 | -0.473 (inactive) | -4.9e-05 (inactive) | 0.00665 (inactive) | -12.8% (inactive) | -3.56% (inactive)
COc1ccc(NC(=O)CC2Oc3ccccc3NC2=O)cc1 (stereo not drawn) | 560 | 8.3% (inactive) | -0.3% (inactive) | 92.4 | -48.1% (inactive) | 122 | -0.556 (inactive) | -3.2e-05 (inactive) | 0.00626 (inactive) | 4.81% (inactive) | 31.8% (inactive)
CCc1c(C(=O)Nc2cc(C)ccc2OC)[nH]c(C)c1C(C)=O | 313 | -1.7% (inactive) | -4.5% (inactive) | 65.3 | 2.7% (inactive) | 76.2 | -0.424 (inactive) | 1.1e-05 (inactive) | 0.00495 (inactive) | 23.1% (inactive) | 27.6% (inactive)
COc1ccccc1N1CCN(C(CNS(=O)(=O)c2cc(F)ccc2F)c2cccnc2)CC1 (stereo not drawn) | 557 | 7.2% (inactive) | -5.9% (inactive) | 96.7 | -5% (inactive) | 108 | -0.359 (inactive) | -5.8e-05 (inactive) | 0.00529 (inactive) | 9.38% (inactive) | 22.5% (inactive)
CN(C1CCCCC1)S(=O)(=O)c1ccc(S(=O)(=O)N2CCCC2)cc1 | 737 | -10.5% (inactive) | -9.6% (inactive) | 100 | -78.3% (inactive) | 126 | -0.432 (inactive) | -2.1e-05 (inactive) | 0.00521 (inactive) | 16.1% (inactive) | 21.2% (inactive)
COc1ccc2[nH]c(=O)c(CN(Cc3cccs3)Cc3nnnn3C(C)(C)C)cc2c1 | 713 | 29.2% (inactive) | 1.1% (inactive) | 111 | 12.5% (inactive) | 88.8 | -0.417 (inactive) | -3.6e-05 (inactive) | 0.00579 (inactive) | 10% (inactive) | 7.17% (inactive)
CCCC(=O)Nc1cc(-c2nnc(OC)c3ccccc23)ccc1N1CCOCC1 | 385 | -9.8% (inactive) | -2% (inactive) | 105 | -14.8% (inactive) | 112 | -0.522 (inactive) | -3.3e-06 (inactive) | 0.00489 (inactive) | 22.9% (inactive) | 27.2% (inactive)
O=C(CSCc1cccc(F)c1)N1CCN(c2ccccc2)CC1 | 545 | -14.3% (inactive) | 33.7% (inactive) | 68.7 | -66.2% (inactive) | 123 | -0.398 (inactive) | -5.3e-05 (inactive) | 0.00288 (inactive) | -32.3% (inactive) | -145% (inactive)
Cn1cccc1Cc1nnc(SCC(=O)Nc2ccccc2F)n1CCc1ccccc1 | 614 | -7.4% (inactive) | 7.5% (inactive) | 92.6 | -52.6% (inactive) | 103 | -0.619 (inactive) | 1.5e-05 (inactive) | 0.00629 (inactive) | 3.46% (inactive) | 10.1% (inactive)
O=C(CSc1nc2ccccc2[nH]1)c1ccc2c(c1)OCO2 | 673 | 2.4% (inactive) | -4% (inactive) | 102 | -2.6% (inactive) | 100 | -0.471 (inactive) | -1.2e-05 (inactive) | 0.00599 (inactive) | 18.8% (inactive) | -39.5% (inactive)
CCOC(=O)C1CCN(C(=O)CN(Cc2ccccc2)S(C)(=O)=O)CC1 | 370 | 2.3% (inactive) | -32.7% (inactive) | 102 | -78.2% (inactive) | 115 | -0.422 (inactive) | -5.7e-05 (inactive) | 0.00496 (inactive) | 10% (inactive) | 7.77% (inactive)
CCOc1ccc(C2CC(c3ccccc3C)n3nc(N)nc3N2)cc1 (stereo not drawn) | 515 | 5% (inactive) | 30.8% (inactive) | 91.1 | -43.7% (inactive) | 90.1 | -0.586 (inactive) | 1.8e-05 (inactive) | 0.00699 (inactive) | 10.4% (inactive) | 25% (inactive)
CCOc1ccc(N(C(C)C(=O)NC2CCCCCC2)S(C)(=O)=O)cc1 (stereo not drawn) | 355 | 2.7% (inactive) | -10.8% (inactive) | 109 | -40.2% (inactive) | 107 | -0.342 (inactive) | -4e-05 (inactive) | 0.00764 (inactive) | 3.76% (inactive) | 19.7% (inactive)
CC(NC(=O)c1ccco1)c1ccc2c(c1)OCCO2 (stereo not drawn) | 418 | 9.3% (inactive) | 10% (inactive) | 89.2 | -95% (inactive) | 105 | -0.431 (inactive) | -2.6e-05 (inactive) | 0.00638 (inactive) | 9.46% (inactive) | 15.1% (inactive)
Cc1cc(C)c2nc(C(F)(F)F)nc(NCCCN3CCCC3=O)c2c1 | 277 | 5% (inactive) | 21.4% (inactive) | 80.7 | -230% (inactive) | 97.5 | -0.484 (inactive) | -2.3e-05 (inactive) | 0.00428 (inactive) | 16.5% (inactive) | 18.3% (inactive)
Cc1cc(C)n2nc(SCc3nc4ccccc4[nH]3)nc2n1 | 789 | -6.3% (inactive) | -29.8% (inactive) | 103 | -21.3% (inactive) | 117 | -0.568 (inactive) | 8.8e-06 (inactive) | 0.00609 (inactive) | -26.2% (inactive) | -34.6% (inactive)
CCOC(=O)Cn1c(CN2CCOCC2)nc2c1c(=O)[nH]c(=O)n2C | 507 | -1% (inactive) | -19.1% (inactive) | 102 | -6% (inactive) | 118 | -0.601 (inactive) | -4.7e-05 (inactive) | 0.00569 (inactive) | 15.2% (inactive) | 27.7% (inactive)
O=C(c1ccco1)N1CCN(c2nc(C(F)(F)F)nc3c2nnn3Cc2ccccc2)CC1 | 534 | -2.5% (inactive) | -6.6% (inactive) | 87.1 | -10.1% (inactive) | 103 | -0.484 (inactive) | -5.9e-05 (inactive) | 0.00661 (inactive) | 3.06% (inactive) | -42% (inactive)
Cc1ccc(C)c(N(CC(=O)NC2CCCC2)C(=O)CCCC(=O)Nc2ccccn2)c1 | 516 | -18.3% (inactive) | 7.5% (inactive) | 93.9 | -50.6% (inactive) | 95.7 | -0.539 (inactive) | -4.4e-05 (inactive) | 0.00581 (inactive) | 13.6% (inactive) | 27.2% (inactive)
COc1ccc(C2=CC(=O)OC3(CCCCC3)O2)cc1 | 390 | -5.3% (inactive) | -4.6% (inactive) | 99.3 | -152% (inactive) | 115 | -0.475 (inactive) | -8.9e-05 (inactive) | 0.0046 (inactive) | 13% (inactive) | 22.7% (inactive)
O=S(CC(O)COCc1ccc(Cl)cc1)c1ccccn1 (stereo not drawn) | 420 | -7.1% (inactive) | -11.3% (inactive) | 107 | -37% (inactive) | 127 | -0.442 (inactive) | 6.3e-05 (inactive) | 0.00586 (inactive) | 18.9% (inactive) | 23.8% (inactive)
Cc1cc(C)c2c(n1)nn1c(NCCCN3CCOCC3)cc(C)nc21 | 484 | -4.5% (inactive) | 11.5% (inactive) | 119 | -19.1% (inactive) | 114 | -0.509 (inactive) | -1.9e-05 (inactive) | 0.00545 (inactive) | 8.42% (inactive) | 21.2% (inactive)
Cc1cc(C)nc(N2CCC(C(=O)Nc3ccc4c(c3)CCC4)CC2)n1 | 338 | 6.3% (inactive) | 17.6% (inactive) | 92 | -103% (inactive) | 120 | -0.405 (inactive) | -6.3e-05 (inactive) | 0.00372 (inactive) | 5.67% (inactive) | 24.8% (inactive)
Cc1ccc(Nc2cc(-n3nc(C)cc3C)ncn2)cc1 | 378 | 5.2% (inactive) | -9.7% (inactive) | 99.7 | -14.1% (inactive) | 101 | -0.442 (inactive) | -3.4e-05 (inactive) | 0.00717 (inactive) | -0.371% (inactive) | -15.8% (inactive)
CCn1nnnc1SCC(=O)Nc1nc(-c2cccs2)cs1 | 327 | -8.9% (inactive) | 9.4% (inactive) | 100 | -63.9% (inactive) | 104 | -0.491 (inactive) | -4.6e-05 (inactive) | 0.00497 (inactive) | 15.8% (inactive) | 20.5% (inactive)
O=C(Nc1ccc2c(c1)OCCO2)NC1CCCCC1 | 379 | 0.5% (inactive) | 20.1% (inactive) | 58.3 | -33.5% (inactive) | 102 | -0.487 (inactive) | -1.2e-05 (inactive) | 0.00607 (inactive) | -28.7% (inactive) | -68.9% (inactive)
COc1cc2c(cc1OC)C(c1ccccc1O)N(C1CC(=O)N(c3ccccc3)C1=O)CC2 (stereo not drawn) | 409 | -0.5% (inactive) | -10.4% (inactive) | 105 | -27.1% (inactive) | 123 | -0.411 (inactive) | -8.8e-05 (inactive) | 0.00648 (inactive) | 15.9% (inactive) | 28.7% (inactive)
